# Out of some 330,000 compounds screened, about 2,600 (0.79%) were called active. Shown is part of a subset that was picked to be rich in actives. Values without a mark were called inactive.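 Rule for the calls: active = mean ATP rescue above about 67%, or every replicate alone reaching that limit (limit read from the data, passing the limit was not always enough); inconclusive = no clear call, values can overlap the other calls; inactive = mean under the limit and some replicate under it.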
# Test: protection of differentiated C2C12 cells from simvastatin – single point, plate reader, primary screen (AID 602340);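 note: myotubes were challenged with 10 µM simvastatin during compound exposure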
# Settings: C2C12 myotubes + simvastatin, ATP luminescence, 48 h; at 7.49 µM; active compounds read high; scaled: DMSO 0, geranylgeraniol control 100
row,Structure (SMILES),rescue of ATP level
1,COc1ccc(OC)c2c(N)c(C#N)c(C(F)(F)C(F)(F)F)nc12,89.2% (active)
2,COc1cccc(C(O)c2nc(-c3ccc(C)c(C)c3)cs2)c1 (stereo not drawn),8.62%
3,CCN(CC)Cc1csc2ccc(Br)cc12,100% (active)
4,CC(C)NC(=O)N(C)C[C@@H]1Oc2ccc(N(C)C)cc2C(=O)N([C@@H](C)CO)C[C@H]1C,-49%
5,COc1ccc(S(=O)(=O)Nc2ccc3cn[nH]c3c2)cc1[N+](=O)[O-],1.46%
6,CN(C)C(=O)c1cccc(-c2ccc3c(c2)[C@H]2[C@H](CCN2S(=O)(=O)c2cn(C)cn2)[C@@H](CO)N3)c1,13.8%
7,COc1ccc2[nH]c(=O)c(CN(Cc3cccnc3)S(=O)(=O)c3ccccc3F)cc2c1,-38.6%
8,COc1cccc(S(=O)(=O)Nc2ccc3c(c2)C(=O)N(C)C[C@@H](OC)[C@H](C)CN(C(=O)Cc2cccnc2)[C@H](C)CO3)c1,7.32%
9,CN(C)C(=O)[C@@H]1[C@@H](CO)[C@@H]2Cn3c(ccc(-c4ccccc4F)c3=O)[C@@H]2N1C(=O)C1CC1,-6.7%
10,COCC(=O)Nc1ccc2c(c1)C(=O)N(C)[C@H]1CC[C@@H](CC(=O)Nc3cn(C)nc3C)O[C@@H]1CO2,-1.7%
11,COCC(=O)N1C[C@H]2[C@@H](c3ccccc31)[C@@H](CO)N2C(=O)NC(C)C,17%
12,CCCN1CCN(C(=O)CCCNC(=O)c2ccc(Cl)cc2)CC1,-1.82%
13,Cc1ccnc(NC(=O)CCNS(=O)(=O)c2ccc(C)c(C)c2)c1,0.26%
14,C[C@H]1CN([C@@H](C)CO)C(=O)c2cc(C#CC3CCCC3)cnc2O[C@H]1CN(C)C(=O)c1ccncc1,-53.3%
15,CCCc1ccc(-c2csc(NC(=O)Cc3cccs3)n2)cc1,20.4%
16,Cc1ccc(O)c(CNc2nc3ccccc3[nH]2)c1,2.19%
17,Cc1ccc(NC(=O)C(=O)NCc2ccco2)c(C)c1,9.27%
18,N#Cc1ncc(C(F)(F)F)cc1Oc1cccnc1,-4.63%
19,COc1cccc(S(=O)(=O)N[C@H]2C=C[C@H](CC(=O)NC3Cc4ccccc4C3)O[C@@H]2CO)c1,4.32%
20,O=C(Cc1ccc(-n2c(=O)c3sccc3n(Cc3ccc(F)cc3)c2=O)cc1)NCc1ccco1,-0.81%
21,CN1C(=O)c2cc(NS(=O)(=O)c3ccc(F)cc3)ccc2OC[C@@H]2O[C@@H](CC(=O)O)CC[C@H]21,1.01%
22,C[C@H]1CN([C@@H](C)CO)C(=O)c2cccc(NC(=O)Nc3ccc(C(F)(F)F)cc3)c2O[C@@H]1CN(C)Cc1ccccc1,-12.1%
23,COCCOCCn1cnc2ccccc21,14.6%
24,C[C@H]1CN([C@@H](C)CO)C(=O)Cc2cc(NC(=O)CCCN(C)C)ccc2O[C@@H]1CN(C)Cc1ccc(-c2ccccc2)cc1,17.6%
25,CCS(=O)(=O)N1CCC(C(=O)N2CCN(c3ccccc3)CC2)CC1,2.16%

row,Structure (SMILES),rescue of ATP level
1,CCS(=O)(=O)Nc1ccc2c(c1)C(=O)N(C)[C@H]1CC[C@H](CC(=O)NCc3ccccc3F)O[C@H]1CO2,-3.79%
2,COc1ccc(OC)c(CNC(=O)C2CCCN(c3nc4ccccc4o3)C2)c1 (stereo not drawn),102% (active)
3,Cc1ccc(SCC(=O)NNC(=O)c2ccc(S(C)(=O)=O)cc2)cc1,90% (active)
4,COc1ccc(CN2C3CCCC2CC(NC(=O)c2cccc(F)c2)C3)cc1 (stereo not drawn),9.21%
5,CCc1noc(C)c1C(=O)Nc1nc(-c2ccccc2)cs1,-35.8%
6,C/C(=N\NC(=O)c1nc(C)cc(C)n1)c1ccccc1,121% (active)
7,CCC(=O)N(C)C[C@@H]1Oc2cc(C#Cc3cccnc3)ccc2S(=O)(=O)N([C@H](C)CO)C[C@@H]1C,29.4%
8,COc1cc(NC(=O)COC(=O)c2cc(S(=O)(=O)N3CCOCC3)ccc2F)cc(OC)c1,117% (active)
9,O=C(C[C@@H]1CC[C@@H]2[C@H](COC[C@@H](O)CN2S(=O)(=O)c2cccc(Cl)c2)O1)N1CCOCC1,-7.32%
10,C[C@H](O)C#Cc1cnc2c(c1)C(=O)N([C@@H](C)CO)C[C@H](C)[C@@H](CN(C)C(=O)c1ccncc1)O2,8.21%
11,C[C@H](NC(=O)C[C@@H]1CC[C@@H](NC(=O)Cc2ccccn2)[C@@H](CO)O1)c1ccccc1,1.25%
12,C[C@H]1CN([C@@H](C)CO)C(=O)Cc2cc(NC(=O)Cn3cnnn3)ccc2O[C@H]1CN(C)Cc1ccc(C(=O)O)cc1,-21.6%
13,COc1ccc2[nH]c(=O)c(CN(CC3CCCO3)C(=O)Nc3ccccc3)cc2c1 (stereo not drawn),-11.6%
14,Cc1nn(C)c(Oc2ccc(Cl)cc2)c1C=O,15.3%
15,O=C(COC(=O)c1cc(S(=O)(=O)N2CCOCC2)ccc1F)NC1CC1,-0.144%
16,Cc1ccc2nc(SCC(=O)NC3CCCC3)[nH]c2c1,-36.1%
17,CC1=CC(=O)C=CC1(C)C(Cl)(Cl)Cl (stereo not drawn),112% (active)
18,C[C@H](NC(=O)C[C@@H]1CC[C@@H]2[C@H](COC[C@@H](O)CN2Cc2cc(F)ccc2F)O1)c1ccccc1,6.87%
19,CCOc1ccccc1C(=O)NC1CC2CCCC(C1)N2Cc1ccccc1 (stereo not drawn),97.4% (active)
20,CO[C@@H]1CN(C)C(=O)c2ccc(NC(=O)c3ccc(F)cc3)cc2OC[C@H](C)NC[C@@H]1C,-3.77%
21,COc1ccccc1-c1cnc2c(c1)C(=O)N([C@H](C)CO)C[C@@H](C)[C@@H](CN(C)Cc1ccncc1)O2,41.2%
22,Cc1c(Br)cc(C(=O)N2CCCCCC2)c(C)c1C,115% (active)
23,C=CCNC(=O)c1cc2nc(C3CC3)cc(C(F)F)n2n1,-17.9%
24,O=C(C[C@@H]1C[C@H]2c3cc(NC(=O)Nc4ccccc4)ccc3O[C@H]2[C@@H](CO)O1)NC1CCCCC1,4.79%
25,CN1c2ccccc2-c2nc3ccccc3n2C1c1ccco1 (stereo not drawn),96.4% (active)

row,Structure (SMILES),rescue of ATP level
1,C[C@@H]1CCCCO[C@H](CN(C)C(=O)Nc2cccc3ccccc23)[C@H](C)CN([C@H](C)CO)C(=O)c2cc(NS(=O)(=O)c3cccs3)ccc2O1,28.4%
2,CN1C(=O)c2cc(NS(C)(=O)=O)ccc2OC[C@@H]2O[C@@H](CC(=O)NCc3ccc(-c4ccccc4)cc3)CC[C@H]21,21.8%
3,CCC(=O)N(C)C[C@H]1[C@H](c2ccc(C3=CCCCC3)cc2)[C@@H](CO)N1C(C)=O,16.5%
4,COc1ccc(NS(=O)(=O)c2ccc(NC(=O)C(C)(C(F)(F)F)C(F)(F)F)cc2)nn1,113% (active)
5,C=CCNC(=S)N/N=C/c1ccc(OCc2ccccc2)cc1,106% (active)
6,CO[C@@H]1CN(C)C(=O)c2cc(NC(C)=O)ccc2OC[C@H](C)N(CC2CCCCC2)C[C@@H]1C,-13.7%
7,COc1ccc2ccccc2c1CNCc1ccccn1,88.1% (active)
8,CCCC#Cc1cnc2c(c1)C(=O)N([C@H](C)CO)C[C@@H](C)[C@@H](CN(C)C(=O)Nc1ccccc1OC)O2,11.6%
9,Cc1nn(C)c(Oc2ccccc2)c1[N+](=O)[O-],72.4% (active)
10,Cc1ccc(S(=O)(=O)N(CC(O)CN2CCCCC2)c2cccc([N+](=O)[O-])c2)cc1 (stereo not drawn),5.45%
11,O=S1(=O)CCN2C(=N1)SC1=C2CCN(Cc2ccccc2)C1,121% (active)
12,COC(=O)Nc1ccc(S(=O)(=O)Nc2cc(OC)nc(OC)n2)cc1,-0.957%
13,CC(=O)Nc1ccc(C(=O)CSc2nnc(Cc3ccccc3)o2)cc1,1.31%
14,CN(C)c1ccc(/C=N/NC(=O)c2ccc(Cn3cc(Br)cn3)o2)cc1,-6.78%
15,CCOc1ccc(-c2nc(C)sc2CC(=O)O)cc1,87.4% (active)
16,CCc1ccc(N2CC(C(=O)N3CCCCCC3)CC2=O)cc1 (stereo not drawn),-5.19%
17,CO[C@@H]1CN(C)C(=O)c2ccc(NC(=O)c3cccc(Oc4ccccc4)c3)cc2OC[C@H](C)NC[C@@H]1C,-3.89%
18,CO[C@H]1CN(C)C(=O)c2ccc(NS(C)(=O)=O)cc2OC[C@@H](C)N(C(=O)c2ccc3c(c2)OCO3)C[C@@H]1C,-7.88%
19,O=C(NCC[C@@H]1CC[C@H](NC(=O)Nc2cc(F)ccc2F)[C@@H](CO)O1)Nc1ccc(Cl)cc1,2.28%
20,Cc1ccc(C(=O)NNC(=O)CSc2nnc3ccccn23)cc1,0.262%
21,CCC(=O)N[C@H]1CC[C@H](CCn2cc(-c3cccc(OC)c3)nn2)O[C@H]1CO,-2.48%
22,CCOC(=O)C1CCN(C(=O)CSc2cc(=O)n(C)c3ccccc23)CC1,4.85%
23,CCC1(CC)NC(=O)N(CC(=O)OCC(=O)Nc2ccc(C(F)(F)F)cc2)C1=O,115% (active)

# Reference: PubChem BioAssay AID602340 (Broad Institute, 2012)
